Measurements from article PMC12820563, “FoxP3 forms a head-to-head dimer in vivo and stabilizes its multimerization on adjacent microsatellites”.
The full ranking holds about 16,000 sequences; the median of “rpm ratio (pull-down/input)” is about 0.5, and the highest 2% start at about 5.5. The list comes from a sample in which the highest values are over-represented; it also holds similar and randomly drawn sequences.

Molecular target: T1, MBP-FoxP3dN (Mus musculus, UniProt Q99JB6 188-423)
T1 sequence: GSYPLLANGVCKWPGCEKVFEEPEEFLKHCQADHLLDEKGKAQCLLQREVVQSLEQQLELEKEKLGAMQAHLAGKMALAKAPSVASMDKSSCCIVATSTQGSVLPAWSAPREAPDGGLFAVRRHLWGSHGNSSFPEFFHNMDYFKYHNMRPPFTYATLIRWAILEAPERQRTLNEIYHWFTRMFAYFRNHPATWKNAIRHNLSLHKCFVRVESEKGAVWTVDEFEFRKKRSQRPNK
Experiment: PD-seq (MBP pull-down with sequencing); 20 mM Tris-HCl pH 7.5, 100 mM NaCl, 1.5 mM MgCl2, 0.4 uM protein, 0.1 uM dsDNA library, 30 min, room temperature, amylose pull-down; high values mean tight binding
Conditions: protein: recombinant; tags: His6-MBP; chain copies: 2; dsDNA, one strand shown
Procedure, shortened: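 Protein and DNA were mixed at 0.4 µM and 0.1 µM and held for 30 min at room temperature in Tris pH 7.5 buffer with NaCl and MgCl2; the protein was a His6-MBP-tagged, N-terminally truncated mouse FoxP3 or FoxP1 fragment from E. coli, and the DNA a Klenow-filled double-stranded degenerate library. Amylose resin captured the complexes, which were washed three times. Binding is read as reads-per-million enrichment of pull-down versus input after Illumina sequencing, with replicates pooled.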

Sequence	binding signal
GATGATTGTTCTCCCAGCTGATGAATTGCGCATTTCGAGTAAACAAATTTTCCTAATCTTTCTGTTCAAGCGCCATCTAC	8.05 RPM ratio (pull-down/input)
GATGATTGTTCTCCCAGCTGATGAATTAGGCAGCTCGAGTAAACAAATTTTCCTAATCTTTCTGTTCAAGCGCCATCTAC	1.13 RPM ratio (pull-down/input)
GATGATTGTTCTCCCAGCTGATGAATTGACTCTCTCGAGTAAACAAATTTTCCTAATCTTTCTGTTCAAGCGCCATCTAC	0.425 RPM ratio (pull-down/input)
GATGATTGTTCTCCCAGCTGATGAATTTTTGTAGTCGAGTAAACAAATTTTCCTAATCTTTCTGTTCAAGCGCCATCTAC	0.53 RPM ratio (pull-down/input)
GATGATTGTTCTCCCAGCTGATGAATTATGCGTGTCGAGTAAACAAATTTTCCTAATCTTTCTGTTCAAGCGCCATCTAC	5.88 RPM ratio (pull-down/input)
GATGATTGTTCTCCCAGCTGATGAATTGTACTACTCGAGTAAACAAATTTTCCTAATCTTTCTGTTCAAGCGCCATCTAC	0.546 RPM ratio (pull-down/input)
GATGATTGTTCTCCCAGCTGATGAATTCGCATCCTCGAGTAAACAAATTTTCCTAATCTTTCTGTTCAAGCGCCATCTAC	5.74 RPM ratio (pull-down/input)
GATGATTGTTCTCCCAGCTGATGAATTTCCTGCATCGAGTAAACAAATTTTCCTAATCTTTCTGTTCAAGCGCCATCTAC	0.719 RPM ratio (pull-down/input)
GATGATTGTTCTCCCAGCTGATGAATTGTGTCGTTCGAGTAAACAAATTTTCCTAATCTTTCTGTTCAAGCGCCATCTAC	2.73 RPM ratio (pull-down/input)
GATGATTGTTCTCCCAGCTGATGAATTCCGCCACTCGAGTAAACAAATTTTCCTAATCTTTCTGTTCAAGCGCCATCTAC	6.15 RPM ratio (pull-down/input)
GATGATTGTTCTCCCAGCTGATGAATTGGGGCATTCGAGTAAACAAATTTTCCTAATCTTTCTGTTCAAGCGCCATCTAC	4.3 RPM ratio (pull-down/input)
GATGATTGTTCTCCCAGCTGATGAATTAGACAAATCGAGTAAACAAATTTTCCTAATCTTTCTGTTCAAGCGCCATCTAC	0.417 RPM ratio (pull-down/input)
GATGATTGTTCTCCCAGCTGATGAATTGTTTGATTCGAGTAAACAAATTTTCCTAATCTTTCTGTTCAAGCGCCATCTAC	2.06 RPM ratio (pull-down/input)
GATGATTGTTCTCCCAGCTGATGAATTAAAGCTGTCGAGTAAACAAATTTTCCTAATCTTTCTGTTCAAGCGCCATCTAC	0.47 RPM ratio (pull-down/input)
GATGATTGTTCTCCCAGCTGATGAATTCAGTATATCGAGTAAACAAATTTTCCTAATCTTTCTGTTCAAGCGCCATCTAC	2.12 RPM ratio (pull-down/input)
GATGATTGTTCTCCCAGCTGATGAATTTATCGAGTCGAGTAAACAAATTTTCCTAATCTTTCTGTTCAAGCGCCATCTAC	0.379 RPM ratio (pull-down/input)
GATGATTGTTCTCCCAGCTGATGAATTTGCAGCATCGAGTAAACAAATTTTCCTAATCTTTCTGTTCAAGCGCCATCTAC	1.6 RPM ratio (pull-down/input)

Sequence	binding signal
GATGATTGTTCTCCCAGCTGATGAATTTGATGTGTCGAGTAAACAAATTTTCCTAATCTTTCTGTTCAAGCGCCATCTAC	6.14 RPM ratio (pull-down/input)
GATGATTGTTCTCCCAGCTGATGAATTTACGTCGTCGAGTAAACAAATTTTCCTAATCTTTCTGTTCAAGCGCCATCTAC	0.839 RPM ratio (pull-down/input)
GATGATTGTTCTCCCAGCTGATGAATTATGACACTCGAGTAAACAAATTTTCCTAATCTTTCTGTTCAAGCGCCATCTAC	2.61 RPM ratio (pull-down/input)
GATGATTGTTCTCCCAGCTGATGAATTGTTCCTGTCGAGTAAACAAATTTTCCTAATCTTTCTGTTCAAGCGCCATCTAC	0.351 RPM ratio (pull-down/input)
GATGATTGTTCTCCCAGCTGATGAATTGGTGAATTCGAGTAAACAAATTTTCCTAATCTTTCTGTTCAAGCGCCATCTAC	0.867 RPM ratio (pull-down/input)
GATGATTGTTCTCCCAGCTGATGAATTTATTATTTCGAGTAAACAAATTTTCCTAATCTTTCTGTTCAAGCGCCATCTAC	5.57 RPM ratio (pull-down/input)
GATGATTGTTCTCCCAGCTGATGAATTTGTATGTTCGAGTAAACAAATTTTCCTAATCTTTCTGTTCAAGCGCCATCTAC	6.63 RPM ratio (pull-down/input)
GATGATTGTTCTCCCAGCTGATGAATTACCATAATCGAGTAAACAAATTTTCCTAATCTTTCTGTTCAAGCGCCATCTAC	0.448 RPM ratio (pull-down/input)
GATGATTGTTCTCCCAGCTGATGAATTTGCATATTCGAGTAAACAAATTTTCCTAATCTTTCTGTTCAAGCGCCATCTAC	2.72 RPM ratio (pull-down/input)
GATGATTGTTCTCCCAGCTGATGAATTGGGGACGTCGAGTAAACAAATTTTCCTAATCTTTCTGTTCAAGCGCCATCTAC	0.307 RPM ratio (pull-down/input)
GATGATTGTTCTCCCAGCTGATGAATTTACAGGCTCGAGTAAACAAATTTTCCTAATCTTTCTGTTCAAGCGCCATCTAC	0.441 RPM ratio (pull-down/input)
GATGATTGTTCTCCCAGCTGATGAATTGTAGCCATCGAGTAAACAAATTTTCCTAATCTTTCTGTTCAAGCGCCATCTAC	1.99 RPM ratio (pull-down/input)
GATGATTGTTCTCCCAGCTGATGAATTTGTGCATTCGAGTAAACAAATTTTCCTAATCTTTCTGTTCAAGCGCCATCTAC	7.63 RPM ratio (pull-down/input)
GATGATTGTTCTCCCAGCTGATGAATTCTACAACTCGAGTAAACAAATTTTCCTAATCTTTCTGTTCAAGCGCCATCTAC	0.303 RPM ratio (pull-down/input)
GATGATTGTTCTCCCAGCTGATGAATTTGTAATATCGAGTAAACAAATTTTCCTAATCTTTCTGTTCAAGCGCCATCTAC	1.95 RPM ratio (pull-down/input)
GATGATTGTTCTCCCAGCTGATGAATTCTGCCATTCGAGTAAACAAATTTTCCTAATCTTTCTGTTCAAGCGCCATCTAC	4.97 RPM ratio (pull-down/input)
